Measurements taken from publication PMC7862700, “An all-to-all approach to the identification of sequence-specific readers for epigenetic DNA modifications on cytosine”.

Experiments:
Experiment in all cases: DAPPL (digital affinity profiling via proximity ligation, sequencing); 10 mM Tris-HCl pH 7.5, 50 mM NaCl, 1 mM DTT, 4% glycerol, room temperature, 30 min; GST-TFs on glutathione beads, 16-mer random dsDNA library, 0.1% formaldehyde crosslink after washing; high values mean tight binding
Conditions in all cases: protein: recombinant; tags: N-terminal GST; dsDNA, one strand shown
ELK1 = biological target: T1, ELK1 (Homo sapiens, UniProt P19419 1-428)
T1 sequence: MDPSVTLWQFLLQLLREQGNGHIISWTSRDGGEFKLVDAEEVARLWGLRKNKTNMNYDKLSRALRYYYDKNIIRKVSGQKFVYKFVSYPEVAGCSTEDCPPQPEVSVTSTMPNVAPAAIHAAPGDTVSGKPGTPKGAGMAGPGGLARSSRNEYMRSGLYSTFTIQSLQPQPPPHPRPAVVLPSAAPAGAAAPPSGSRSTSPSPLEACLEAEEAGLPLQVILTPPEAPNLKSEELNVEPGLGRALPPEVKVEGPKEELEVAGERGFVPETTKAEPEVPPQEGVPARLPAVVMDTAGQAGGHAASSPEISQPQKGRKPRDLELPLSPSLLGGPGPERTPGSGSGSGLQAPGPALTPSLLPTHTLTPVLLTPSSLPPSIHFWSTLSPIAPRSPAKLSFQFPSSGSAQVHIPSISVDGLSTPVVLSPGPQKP
In short: (§1)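 Yeast served to express human transcription factors as GST fusions, which were then captured on glutathione beads and labelled with DNA barcodes. Pooled with a tag-only sample, they were incubated with 200 nmole of a 16-mer random double-stranded DNA library for 30 min at room temperature in Tris/NaCl/DTT/glycerol buffer, washed, crosslinked with 0.1% formaldehyde, ligated by proximity, amplified by PCR and sequenced. Dividing each hexamer's read frequency for a factor by its frequency for the tag-only sample gives the binding signal.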

SPIB = SPIB (Homo sapiens, UniProt Q01892 1-262)
In short: as §1

ETV5 = ETV5 (Homo sapiens, UniProt P41161 1-510)
In short: as §1

ELF4 = ELF4 (Homo sapiens, UniProt Q99607 1-663)
In short: as §1

ELK4 = biological target: T2, ELK4 (Homo sapiens, UniProt P28324-2 1-405)
T2 sequence: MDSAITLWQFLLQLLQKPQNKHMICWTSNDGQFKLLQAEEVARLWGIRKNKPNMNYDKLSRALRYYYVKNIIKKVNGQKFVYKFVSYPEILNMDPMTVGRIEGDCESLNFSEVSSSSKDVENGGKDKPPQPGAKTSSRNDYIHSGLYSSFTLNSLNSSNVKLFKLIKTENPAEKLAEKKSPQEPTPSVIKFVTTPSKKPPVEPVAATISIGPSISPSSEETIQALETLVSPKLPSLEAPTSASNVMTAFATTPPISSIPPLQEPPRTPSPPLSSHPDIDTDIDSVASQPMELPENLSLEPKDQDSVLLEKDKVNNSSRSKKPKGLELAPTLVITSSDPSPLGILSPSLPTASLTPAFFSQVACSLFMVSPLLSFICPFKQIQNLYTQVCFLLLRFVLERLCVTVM
In short: as §1

ETV2 = biological target: T3, ETV2 (Homo sapiens, UniProt O00321 1-342)
T3 sequence: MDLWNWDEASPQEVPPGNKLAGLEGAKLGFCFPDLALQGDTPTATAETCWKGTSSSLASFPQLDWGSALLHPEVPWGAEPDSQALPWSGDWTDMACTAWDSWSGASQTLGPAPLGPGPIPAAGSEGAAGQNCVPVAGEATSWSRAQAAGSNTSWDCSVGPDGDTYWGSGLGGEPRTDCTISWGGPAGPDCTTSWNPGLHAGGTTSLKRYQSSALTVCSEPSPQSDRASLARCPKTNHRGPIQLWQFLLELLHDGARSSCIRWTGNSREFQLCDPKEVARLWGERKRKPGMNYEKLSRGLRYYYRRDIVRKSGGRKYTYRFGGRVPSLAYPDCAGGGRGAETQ
In short: as §1

ERF = biological target: T4, ERF (Homo sapiens, UniProt P50548 1-548)
T4 sequence: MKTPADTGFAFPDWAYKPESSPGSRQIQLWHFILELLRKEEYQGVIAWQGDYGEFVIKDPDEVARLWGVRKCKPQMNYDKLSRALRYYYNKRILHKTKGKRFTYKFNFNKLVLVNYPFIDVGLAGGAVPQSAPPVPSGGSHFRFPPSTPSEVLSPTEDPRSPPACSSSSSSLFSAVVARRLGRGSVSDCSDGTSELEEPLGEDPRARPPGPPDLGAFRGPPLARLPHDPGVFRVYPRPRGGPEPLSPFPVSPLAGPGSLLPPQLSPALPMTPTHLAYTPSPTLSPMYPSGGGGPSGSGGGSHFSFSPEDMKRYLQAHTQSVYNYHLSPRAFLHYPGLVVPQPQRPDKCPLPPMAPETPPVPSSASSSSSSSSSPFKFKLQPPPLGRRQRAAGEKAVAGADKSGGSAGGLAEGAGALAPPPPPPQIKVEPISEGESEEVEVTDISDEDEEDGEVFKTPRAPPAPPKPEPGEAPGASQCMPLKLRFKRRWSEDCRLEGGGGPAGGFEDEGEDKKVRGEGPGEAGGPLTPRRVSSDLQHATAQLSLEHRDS
In short: as §1

ETS2 = biological target: T5, ETS2 (Homo sapiens, UniProt P15036 1-469)
T5 sequence: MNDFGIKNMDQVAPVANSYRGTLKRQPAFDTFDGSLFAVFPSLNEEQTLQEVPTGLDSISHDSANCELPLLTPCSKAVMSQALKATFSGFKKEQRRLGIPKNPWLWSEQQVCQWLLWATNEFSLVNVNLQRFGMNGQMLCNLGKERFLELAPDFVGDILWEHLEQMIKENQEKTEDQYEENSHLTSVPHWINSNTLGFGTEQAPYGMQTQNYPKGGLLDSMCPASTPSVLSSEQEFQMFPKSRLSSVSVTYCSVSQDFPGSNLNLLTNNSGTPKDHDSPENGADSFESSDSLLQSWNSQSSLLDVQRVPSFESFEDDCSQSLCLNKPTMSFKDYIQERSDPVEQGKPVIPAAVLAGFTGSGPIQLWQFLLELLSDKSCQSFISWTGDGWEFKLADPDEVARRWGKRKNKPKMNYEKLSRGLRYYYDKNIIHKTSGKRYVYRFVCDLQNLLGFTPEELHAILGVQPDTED
In short: as §1

ETV3 = biological target: T6, ETV3 (Homo sapiens, UniProt P41162-2 1-143)
T6 sequence: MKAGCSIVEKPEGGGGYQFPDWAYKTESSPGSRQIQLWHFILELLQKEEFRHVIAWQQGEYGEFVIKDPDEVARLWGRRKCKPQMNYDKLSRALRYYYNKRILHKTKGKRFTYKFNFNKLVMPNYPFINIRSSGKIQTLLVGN
In short: as §1

ETV6 = ETV6 (Homo sapiens, UniProt P41212 1-452)
In short: as §1

Sequence of SPIB (Q01892 whole entry): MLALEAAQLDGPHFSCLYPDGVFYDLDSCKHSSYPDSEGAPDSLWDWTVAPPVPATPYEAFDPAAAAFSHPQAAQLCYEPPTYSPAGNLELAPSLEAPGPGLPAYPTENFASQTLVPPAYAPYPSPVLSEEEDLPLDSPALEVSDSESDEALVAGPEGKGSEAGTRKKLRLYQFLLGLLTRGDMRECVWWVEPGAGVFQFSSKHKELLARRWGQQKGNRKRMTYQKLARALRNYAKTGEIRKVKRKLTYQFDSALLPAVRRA
Sequence of ELF4 (Q99607 whole entry): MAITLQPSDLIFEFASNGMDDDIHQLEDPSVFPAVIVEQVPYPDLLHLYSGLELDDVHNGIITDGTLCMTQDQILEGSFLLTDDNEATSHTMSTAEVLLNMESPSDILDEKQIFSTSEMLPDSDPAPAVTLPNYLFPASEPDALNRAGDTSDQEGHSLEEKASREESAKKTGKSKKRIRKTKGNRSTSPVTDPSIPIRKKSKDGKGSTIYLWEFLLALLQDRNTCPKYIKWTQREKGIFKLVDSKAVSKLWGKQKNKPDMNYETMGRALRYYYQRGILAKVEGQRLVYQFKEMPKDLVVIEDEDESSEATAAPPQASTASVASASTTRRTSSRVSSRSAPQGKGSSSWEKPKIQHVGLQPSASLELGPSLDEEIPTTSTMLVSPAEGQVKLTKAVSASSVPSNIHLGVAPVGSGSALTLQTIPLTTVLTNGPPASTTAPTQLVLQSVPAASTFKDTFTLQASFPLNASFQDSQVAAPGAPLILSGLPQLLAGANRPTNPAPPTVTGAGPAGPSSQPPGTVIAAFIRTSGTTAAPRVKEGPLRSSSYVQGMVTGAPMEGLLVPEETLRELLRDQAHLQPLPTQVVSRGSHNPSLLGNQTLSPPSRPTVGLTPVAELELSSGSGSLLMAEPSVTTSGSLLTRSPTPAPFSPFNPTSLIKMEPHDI
Sequence of ETV5 (P41161 whole entry): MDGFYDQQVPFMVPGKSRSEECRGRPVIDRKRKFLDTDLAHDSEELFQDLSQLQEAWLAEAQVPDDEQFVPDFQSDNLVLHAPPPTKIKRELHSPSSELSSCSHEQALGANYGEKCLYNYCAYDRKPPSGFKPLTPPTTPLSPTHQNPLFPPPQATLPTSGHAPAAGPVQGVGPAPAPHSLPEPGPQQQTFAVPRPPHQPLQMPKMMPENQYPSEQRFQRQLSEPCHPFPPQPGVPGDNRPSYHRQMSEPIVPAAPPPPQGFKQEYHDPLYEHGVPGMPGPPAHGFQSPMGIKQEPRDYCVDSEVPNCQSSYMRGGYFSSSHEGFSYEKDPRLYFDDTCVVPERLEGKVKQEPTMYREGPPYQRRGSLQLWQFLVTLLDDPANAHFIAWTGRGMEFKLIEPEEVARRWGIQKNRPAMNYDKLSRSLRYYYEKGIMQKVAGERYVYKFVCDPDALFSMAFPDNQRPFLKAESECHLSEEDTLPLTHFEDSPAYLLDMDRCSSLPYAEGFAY
Sequence of ETV6 (P41212 whole entry): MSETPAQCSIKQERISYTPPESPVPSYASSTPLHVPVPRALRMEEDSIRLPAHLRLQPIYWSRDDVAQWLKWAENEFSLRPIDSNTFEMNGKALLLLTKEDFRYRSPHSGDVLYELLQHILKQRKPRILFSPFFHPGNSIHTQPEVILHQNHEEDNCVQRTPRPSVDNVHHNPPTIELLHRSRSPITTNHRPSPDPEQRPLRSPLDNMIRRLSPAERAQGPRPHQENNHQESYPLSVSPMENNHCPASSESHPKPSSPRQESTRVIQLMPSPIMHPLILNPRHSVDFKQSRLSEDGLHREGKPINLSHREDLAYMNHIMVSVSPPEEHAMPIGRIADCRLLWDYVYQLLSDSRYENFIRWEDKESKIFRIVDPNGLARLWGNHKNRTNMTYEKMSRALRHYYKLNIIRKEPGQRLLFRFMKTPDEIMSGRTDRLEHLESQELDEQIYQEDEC

**Q.** For TGTGCG, which binding signal (ELK1) is on record?
**A.** Its binding signal is 1.08 fold enrichment (6-mer frequency, TF over GST control).

**Q.** And the binding signal (SPIB)?
**A.** The binding signal was 1.01 fold enrichment (6-mer frequency, TF over GST control).

**Q.** And the binding signal (ETV5)?
**A.** The binding signal was 1.04 fold enrichment (6-mer frequency, TF over GST control).

**Q.** And the binding signal (ELF4)?
**A.** Its binding signal is 1.01 fold enrichment (6-mer frequency, TF over GST control).

**Q.** And the binding signal (ELK4)?
**A.** The binding signal was 1.14 fold enrichment (6-mer frequency, TF over GST control).

**Q.** And the binding signal (ETV2)?
**A.** Its binding signal is 1.2 fold enrichment (6-mer frequency, TF over GST control).

**Q.** And the binding signal (ERF)?
**A.** Its binding signal is 1.06 fold enrichment (6-mer frequency, TF over GST control).

**Q.** What about the binding signal (ETS2) of the same sequence?
**A.** The binding signal was 1.05 fold enrichment (6-mer frequency, TF over GST control).

**Q.** What about the binding signal (ETV3) of the same sequence?
**A.** The binding signal was 1.04 fold enrichment (6-mer frequency, TF over GST control).

**Q.** What about the binding signal (ETV6) of the same sequence?
**A.** The binding signal was 1.06 fold enrichment (6-mer frequency, TF over GST control).
